Target: Solute carrier family 2, facilitated glucose transporter member 1 (Homo sapiens) (UniProt P11166)
Test: ST_JUDE_LEISH: Cytotoxicity at 2uM final concentration against transgenic Leishmania Mexicana promastigotes LmGLUT1 that are glucose transport deficient and complemented with the human glucose transporter GLUT1. Activity is measured by DNA content using SYBR green in vitro
Format: functional

Chain of Solute carrier family 2, facilitated glucose transporter member 1 (Homo sapiens) (P11166 whole entry): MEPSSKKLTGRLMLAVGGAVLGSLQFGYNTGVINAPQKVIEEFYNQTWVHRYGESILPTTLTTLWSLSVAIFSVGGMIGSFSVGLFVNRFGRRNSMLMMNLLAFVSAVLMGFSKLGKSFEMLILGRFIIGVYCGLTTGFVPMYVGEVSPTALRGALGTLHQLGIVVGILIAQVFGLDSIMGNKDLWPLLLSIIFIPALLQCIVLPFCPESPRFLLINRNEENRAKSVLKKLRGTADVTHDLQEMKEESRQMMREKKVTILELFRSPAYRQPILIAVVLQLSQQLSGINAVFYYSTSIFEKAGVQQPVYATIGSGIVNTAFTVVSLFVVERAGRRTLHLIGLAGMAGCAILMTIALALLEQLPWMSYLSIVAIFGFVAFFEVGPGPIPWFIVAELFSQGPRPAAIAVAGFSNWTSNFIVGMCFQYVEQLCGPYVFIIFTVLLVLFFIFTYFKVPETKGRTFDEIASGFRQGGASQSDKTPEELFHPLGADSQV

Compound | inhibition [%]
Cc1cc(O)nc(NC(=N)NOCc2ccccc2)n1 | -1.66
O=C(N[C@H]1CCN(Cc2ccc(OCCN3CCNCC3)c(Cl)c2)C1)c1ccc(Cl)c(Cl)c1 | -1.27
O=[N+]([O-])c1cc(/C=N/Nc2nc3nonc3nc2Nc2ccc(F)cc2)c(Cl)cc1Cl | -0.53
CSc1nc2nc(C)c(Cc3cccc(C(F)(F)F)c3)c(C)n2n1 | 0.17
CCc1cc(-c2onc(C(F)(F)F)c2-c2ccccc2)c(O)cc1OC | 3.95
Cc1sc2ncnc(Sc3nnc(N)s3)c2c1C | 2.03
CCOC(=O)c1cn(CC)c2cc(N3CCCCCC3)c(F)cc2c1=O | 10.3
Cc1ccccc1Cc1cccc(/N=C(\N)Nc2ccc(Cl)cc2)n1 | 5.38
COc1ccccc1CCNC(=O)c1cc(Br)cc(N2CCN(c3ccncc3)CC2)c1 | 1.16
O=C(Nc1cccc(-c2nn3ccccc3c2-c2ccnc(Nc3ccc(Cc4ccncc4)cc3)n2)c1)c1c(F)cccc1F | 12
CCC(C)CN1C(=O)C(c2ccccc2)(c2ccccc2)N=C1N (stereo not given) | 2.09
O=S(=O)(NCCN1CCCC1)c1ccc(-c2cccc(CNC3Cc4ccccc4C3)c2)cc1 | 2.76
COc1ccc(NS(=O)(=O)c2ccc(C(=O)Nc3ccc(C(F)(F)F)cc3)cc2)cc1N1CCN(CC2CC2)CC1 | 0.55
COc1ccc(CC2(c3ccc(F)cc3)N=C(N)N(CCCc3ccccc3)C2=O)cc1 (stereo not given) | 5.85
O=C(CCCCCNC(=O)c1ccc(O)c(-c2ccc(Cl)c(Cl)c2)c1)NC1CCCc2ccccc21 (stereo not given) | 2.15
CCOc1cc(Cc2cnc(N)nc2N)cc(OC)c1OC | -1.63
COc1ccc(CCNC(=O)c2cc3c(=O)n4cccc(C)c4nc3n(C)c2=N)cc1 | 13.4
CN(C)Cc1ccc(-c2ccc3ccnc(N)c3c2)cc1 | 3.2
CCOc1cc(Cc2cnc(N)nc2N)ccc1OC | 0.52
O=C(NCc1cccc(F)c1)Nc1cccc(-c2cccc(-c3nc4ccccc4[nH]3)c2)c1 | 7.33

Compound | inhibition [%]
COc1ccc(N2CCN(CCCCNC(=O)c3ccc(NC(=O)c4ccc(Cl)c(Cl)c4)cc3)CC2)c(OC)c1 | 2.23
c1cncc(Oc2ccc(Nc3ccnc4cc(-c5cccc(CNCCN6CCOCC6)c5)ccc34)cc2)c1 | 0.19
COc1ccc(CN2CCC(C(=O)Nc3cccc(-c4cccc(Cl)c4)c3)CC2)cc1O | 5.45
CCC1(CC)N=C(N)N=C(N)C1c1ccc(Cl)c(Cl)c1 (stereo not given) | -0.44
O=C(Cc1ccc(NC(=O)c2ccc(O)c(-c3ccc(Cl)c(Cl)c3)c2)cc1)NCc1cccc(C(F)(F)F)c1 | 2.33
OC1(C(F)(F)F)CC(c2ccccc2)=NN1c1nncc(-c2ccccc2)n1 (stereo not given) | 0.8
CN1CCN(c2ccc(Nc3nccc(-c4cnn5ncccc45)n3)cc2Cl)CC1 | 90.6
CC(C)(C)c1ccc(-c2csc(NC(=O)CC(c3ccccc3)c3ccccc3)n2)cc1 | 1.4
CC(C)(C)c1ccc(CN2CCC(CNC(=O)c3cc(-c4ccccc4)nc4ccccc34)CC2)cc1 | -2.07
Cc1cc(=O)[nH]c(-n2nc(C)cc2NC(=O)C2(c3ccc(Cl)cc3)CCCC2)n1 | 61.6
Cn1cnc2c(Nc3ccncc3)nc(-c3ccc4c(c3)OCO4)nc21 | 8.06
Cc1nc2nc(N)nc(N)c2c(C)c1Cc1ccc(O)cc1 | -0.09
CC(CNC(=O)[C@H]1CNCCN1C(=O)CCCc1ccccc1)c1ccccc1 (stereo not given in full) | 0.97
CC(C)CC(=O)N1CCNC[C@@H]1C(=O)NCCSCc1c(F)cccc1Cl | 3.36
COc1cc(CNCCCNc2nc3ncccc3[nH]2)c2[nH]cc(Br)c2c1 | 23.9
CSc1cccc(NC(=O)Nc2ccc(I)c(OCCN(C)C)c2)c1 | 4.88
Fc1ccc2[nH]c(-c3cccc(-c4ccc(CN5CCC(CCN6CCCCC6)CC5)cc4)c3)nc2c1 | -0.64
Cc1nc(O)c2c(ccc3ccc(CNc4ccc(C(=O)N[C@@H](CCC(=O)O)C(=O)O)cc4)cc32)n1 | 0.64
COc1ccc2nccc([C@@H](O)CN3CCC(NC(=O)c4ccc(C5(C(F)(F)F)N=N5)cc4)CC3)c2c1 | 14.3
O=C(Nc1ccc(Cl)cc1)N[C@H]1CCN(Cc2ccc(OCCCN3CCCCC3)cc2)C1 | -0.92

Target: Hexose transporter 1 (Plasmodium falciparum) (UniProt O97467)
Test: ST_JUDE_LEISH: Cytotoxicity at 2uM final concentration against transgenic Leishmania Mexicana promastigotes LmPfHT that are glucose transport deficient and complemented with the Plasmodium falciparum hexose transporter. Activity is measured by DNA content using SYBR green in vitro
Format: functional

Compound | inhibition [%]
Cc1cc(O)nc(NC(=N)NOCc2ccccc2)n1 | 1.03
O=C(N[C@H]1CCN(Cc2ccc(OCCN3CCNCC3)c(Cl)c2)C1)c1ccc(Cl)c(Cl)c1 | -3.15
O=[N+]([O-])c1cc(/C=N/Nc2nc3nonc3nc2Nc2ccc(F)cc2)c(Cl)cc1Cl | -0.25
CSc1nc2nc(C)c(Cc3cccc(C(F)(F)F)c3)c(C)n2n1 | 0
CCc1cc(-c2onc(C(F)(F)F)c2-c2ccccc2)c(O)cc1OC | 3.34
Cc1sc2ncnc(Sc3nnc(N)s3)c2c1C | 3.89
CCOC(=O)c1cn(CC)c2cc(N3CCCCCC3)c(F)cc2c1=O | 4.48
Cc1ccccc1Cc1cccc(/N=C(\N)Nc2ccc(Cl)cc2)n1 | 5.38
COc1ccccc1CCNC(=O)c1cc(Br)cc(N2CCN(c3ccncc3)CC2)c1 | 2.75
O=C(Nc1cccc(-c2nn3ccccc3c2-c2ccnc(Nc3ccc(Cc4ccncc4)cc3)n2)c1)c1c(F)cccc1F | 17.3
CCC(C)CN1C(=O)C(c2ccccc2)(c2ccccc2)N=C1N (stereo not given) | 2.72
O=S(=O)(NCCN1CCCC1)c1ccc(-c2cccc(CNC3Cc4ccccc4C3)c2)cc1 | 8.98
COc1ccc(NS(=O)(=O)c2ccc(C(=O)Nc3ccc(C(F)(F)F)cc3)cc2)cc1N1CCN(CC2CC2)CC1 | 0.6
COc1ccc(CC2(c3ccc(F)cc3)N=C(N)N(CCCc3ccccc3)C2=O)cc1 (stereo not given) | 5.5
O=C(CCCCCNC(=O)c1ccc(O)c(-c2ccc(Cl)c(Cl)c2)c1)NC1CCCc2ccccc21 (stereo not given) | 2.14
CCOc1cc(Cc2cnc(N)nc2N)cc(OC)c1OC | -0.5
COc1ccc(CCNC(=O)c2cc3c(=O)n4cccc(C)c4nc3n(C)c2=N)cc1 | 10.1
CN(C)Cc1ccc(-c2ccc3ccnc(N)c3c2)cc1 | 4.43
CCOc1cc(Cc2cnc(N)nc2N)ccc1OC | 0.12
O=C(NCc1cccc(F)c1)Nc1cccc(-c2cccc(-c3nc4ccccc4[nH]3)c2)c1 | 5.52

Compound | inhibition [%]
COc1ccc(N2CCN(CCCCNC(=O)c3ccc(NC(=O)c4ccc(Cl)c(Cl)c4)cc3)CC2)c(OC)c1 | 1.72
c1cncc(Oc2ccc(Nc3ccnc4cc(-c5cccc(CNCCN6CCOCC6)c5)ccc34)cc2)c1 | -1.57
COc1ccc(CN2CCC(C(=O)Nc3cccc(-c4cccc(Cl)c4)c3)CC2)cc1O | 7.5
CCC1(CC)N=C(N)N=C(N)C1c1ccc(Cl)c(Cl)c1 (stereo not given) | 0.07
O=C(Cc1ccc(NC(=O)c2ccc(O)c(-c3ccc(Cl)c(Cl)c3)c2)cc1)NCc1cccc(C(F)(F)F)c1 | 2.65
OC1(C(F)(F)F)CC(c2ccccc2)=NN1c1nncc(-c2ccccc2)n1 (stereo not given) | 0.53
CN1CCN(c2ccc(Nc3nccc(-c4cnn5ncccc45)n3)cc2Cl)CC1 | 95.1
CC(C)(C)c1ccc(-c2csc(NC(=O)CC(c3ccccc3)c3ccccc3)n2)cc1 | 1.95
CC(C)(C)c1ccc(CN2CCC(CNC(=O)c3cc(-c4ccccc4)nc4ccccc34)CC2)cc1 | 0.33
Cc1cc(=O)[nH]c(-n2nc(C)cc2NC(=O)C2(c3ccc(Cl)cc3)CCCC2)n1 | 66.3
Cn1cnc2c(Nc3ccncc3)nc(-c3ccc4c(c3)OCO4)nc21 | 6.78
Cc1nc2nc(N)nc(N)c2c(C)c1Cc1ccc(O)cc1 | -2.78
CC(CNC(=O)[C@H]1CNCCN1C(=O)CCCc1ccccc1)c1ccccc1 (stereo not given in full) | -1.25
CC(C)CC(=O)N1CCNC[C@@H]1C(=O)NCCSCc1c(F)cccc1Cl | 5.07
COc1cc(CNCCCNc2nc3ncccc3[nH]2)c2[nH]cc(Br)c2c1 | 43.1
CSc1cccc(NC(=O)Nc2ccc(I)c(OCCN(C)C)c2)c1 | 4.31
Fc1ccc2[nH]c(-c3cccc(-c4ccc(CN5CCC(CCN6CCCCC6)CC5)cc4)c3)nc2c1 | 4.58
Cc1nc(O)c2c(ccc3ccc(CNc4ccc(C(=O)N[C@@H](CCC(=O)O)C(=O)O)cc4)cc32)n1 | 2.36
COc1ccc2nccc([C@@H](O)CN3CCC(NC(=O)c4ccc(C5(C(F)(F)F)N=N5)cc4)CC3)c2c1 | 24.5
O=C(Nc1ccc(Cl)cc1)N[C@H]1CCN(Cc2ccc(OCCCN3CCCCC3)cc2)C1 | 1.45
